Source: PubChem BioAssay (Johns Hopkins Ion Channel Center)
KCNQ2 inh: rat KCNQ2 potassium channel inhibitors, primary screen, cell-based, CHO-K1, FluxOR thallium flux, B-score; Potassium voltage-gated channel subfamily KQT member 2 (Rattus norvegicus), O88943; 20 min; hits give low values; B-score at 10 µM; 310,000 compounds, 1.1% hits; AID 2156, 2009;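 active = fluorescence ratio B-score at most minus 3 library SDs, with starting brightness B-score within 2 library SDs, cut at about -5.5 in these data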
KCNQ2 enhance: potentiators of rat KCNQ2 potassium channel; CHO-K1 KCNQ2, FluxOR thallium flux fluorescence; hits give high values; 310,000 compounds, 0.54% hits; B-score at 10 µM; Potassium voltage-gated channel subfamily KQT member 2 (Rattus norvegicus), O88943; AID 2239, 2010;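 active = fluorescence ratio B-score at least 3 SD of library B-scores, with initial fluorescence B-score within 3 of them, cut at about 5.3 in these data; same plate scores as AID 2156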;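 note: B-score of peak minus minimum over baseline fluorescence ratio after K+ and Tl+ stimulus; positive B-score means potentiation of KCNQ2 with more thallium influx and brighter signal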
Kir21 conf inh: mouse Kir2.1 channel blockers, retest, confirmation, cell-based, FluxOR thallium flux, duplicate | shares compounds with KCNQ2 enhance | Kir2.1-expressing cells, FluxOR thallium flux fluorescence; hits give low values | Tl flux remaining, % of negative control (hits give low values), % at 10 µM | 2,300 compounds, 41% hits;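 active = Primary-screen hit whose thallium flux fell at least 3 control SD below untreated wells in both duplicates, with normal baseline fluorescence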;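 note: 0% = blank wells without stimulus and 100% = stimulated no-compound controls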
HEK293 Tl flux: alters thallium flux in parental HEK293 cells, Kir2.1 counter-screen; shares compounds with KCNQ2 enhance; FluxOR signal as % of negative control (100 = no effect), % at 10 µM; FluxOR thallium flux fluorescence; 0% = unstimulated blank wells; 2,300 compounds, 19% hits;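 active = dye signal at least 3 control SD above or below untreated wells in both duplicates, raw fluorescence within 3, either direction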;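 note: percent is based on the flux ratio of peak minus minimum fluorescence over baseline F0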
CHO-K1 ctr: nonspecific thallium flux increase in parental CHO-K1, confirmation, counter-screen for KCNQ2 potentiator project, cell-based, FluxOR thallium flux, duplicate | shares compounds with KCNQ2 enhance | parental CHO-K1 cells, FluxOR thallium flux fluorescence; zero = vehicle mean+3SD, 100% = vehicle-minus-blank window | activity increase over 3SD of controls, % at 10 µM | 1,200 compounds, 43% hits | AID 2282, 2010;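 active = signal rise of at least 3 SD above the untreated control mean, in both duplicate wells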;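 note: counter screen of KCNQ2 potentiator hits so any rise reflects channel-independent effects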
KCNQ1 sel pot: human KCNQ1 channel potentiation off-target, confirmation, selectivity assay for KCNQ2 potentiator project, cell-based, CHO, FluxOR thallium flux; 1,200 compounds, 28% hits; activation over 3SD threshold, % at 10 µM; CHO KCNQ1 stable, FluxOR thallium flux fluorescence; beyond 3SD, as % of vehicle-control signal; shares compounds with KCNQ2 enhance;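 active = fluorescence ratio rise of at least 3 SD of vehicle wells above their mean, in both replicate wells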;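 note: 0% = vehicle mean plus 3 SD and 100% = vehicle minus unstimulated blank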
KCNQ2 pot conf: rat KCNQ2 channel potentiators, confirmation, cell-based, CHO, FluxOR thallium flux, duplicate. AID 2287, 2010. potentiation, less the hit threshold, % at 10 µM. 1,200 compounds, 68% hits. shares compounds with KCNQ2 enhance. CHO-KCNQ2 cells, FluxOR thallium flux fluorescence;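 active = fluorescence ratio rising 3 SD or more over the vehicle control mean in both replicates, plus primary screen hit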;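 note: peak minus minimum thallium fluorescence divided by baseline after K/Tl stimulus; 0% = vehicle mean plus 3 SD and 100% = vehicle minus unstimulated blank difference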
Kir21 spec: mouse Kir2.1 channel activation off-target, confirmation, selectivity assay for KCNQ2 potentiator project, cell-based, HEK293, FluxOR thallium flux. 1,200 compounds, 2% hits. HEK293 Kir2.1, FluxOR thallium flux fluorescence. activity over 3SD threshold, % at 10 µM. shares compounds with KCNQ2 enhance. AID 2345, 2010;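 active = fluorescence ratio rise of at least 3 SD above the vehicle-control mean, seen in both replicates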;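 note: 0% = vehicle mean plus 3 SD and 100% = vehicle minus no-stimulus blank window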
KCNQ2 W236L pot: potentiators of retigabine-insensitive KCNQ2 W236L, mechanism study for KCNQ2 potentiator project, cell-based, rat KCNQ2 W236L, CHO, automated patch clamp | shares compounds with KCNQ2 enhance | automated patch clamp current | current increase over 3SD of negative controls (%), hits give high values, % at 25 µM | 940 compounds, 10% hits;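 active = current increase at least 3 SD of the untreated controls above them in both duplicate recordings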
Target sequence (O88943 whole entry W236L, looked up): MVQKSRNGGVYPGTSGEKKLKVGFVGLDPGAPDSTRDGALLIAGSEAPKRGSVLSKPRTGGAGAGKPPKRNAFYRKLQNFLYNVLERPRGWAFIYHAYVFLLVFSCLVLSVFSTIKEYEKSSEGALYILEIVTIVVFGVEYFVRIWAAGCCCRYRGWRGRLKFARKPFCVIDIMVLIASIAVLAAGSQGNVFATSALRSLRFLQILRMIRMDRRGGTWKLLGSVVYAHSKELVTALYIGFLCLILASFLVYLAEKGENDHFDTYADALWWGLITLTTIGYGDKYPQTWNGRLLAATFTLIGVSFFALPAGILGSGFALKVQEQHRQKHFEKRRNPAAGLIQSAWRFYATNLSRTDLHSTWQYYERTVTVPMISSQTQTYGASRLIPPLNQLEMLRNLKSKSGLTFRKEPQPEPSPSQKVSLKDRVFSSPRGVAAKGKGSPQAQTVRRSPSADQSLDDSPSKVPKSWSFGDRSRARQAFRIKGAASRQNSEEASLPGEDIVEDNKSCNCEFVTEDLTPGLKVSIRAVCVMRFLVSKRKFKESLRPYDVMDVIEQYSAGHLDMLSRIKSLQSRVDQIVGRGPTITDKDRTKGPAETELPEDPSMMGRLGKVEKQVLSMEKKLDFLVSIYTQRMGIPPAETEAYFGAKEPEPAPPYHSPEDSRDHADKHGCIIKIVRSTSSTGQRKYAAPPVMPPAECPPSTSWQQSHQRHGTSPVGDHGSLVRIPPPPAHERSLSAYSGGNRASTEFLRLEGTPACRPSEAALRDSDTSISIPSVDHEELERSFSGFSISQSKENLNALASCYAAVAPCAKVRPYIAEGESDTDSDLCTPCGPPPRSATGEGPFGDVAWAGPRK
Starred values were filed as active, the others as inactive; i = inactive; . = no result shown. An excerpt weighted towards active compounds, which were near 1.6% of everything screened.

SMILES	KCNQ2 inh	KCNQ2 enhance	Kir21 conf inh	HEK293 Tl flux	others
O=C(CSc1nnc(-c2cccnc2)n1Cc1ccco1)c1ccc(Br)cc1	i	.	67.5%*	72.5%*
CCn1c(SCC(=O)OCc2ccccc2)nnc1-c1ccco1	i	.	i	i
Oc1ccc(Nc2nc(-c3ccc4ccccc4c3)cs2)cc1	i	.	.	.
Cc1cc(C)n(-c2ccc(C(=O)NCc3ccc(F)cc3)cc2)n1	i	1.12	22.0%*	i
CCC[C@@H]1CCCO[C@@](C(=O)NCc2cc(C)n(C)n2)(C(F)(F)F)C1	i	0.39	.	.
O=C(Nc1sc2c(c1C(=O)O)CCCC2)c1cccc(Cl)c1	i	5.44*	i	i	CHO-K1 ctr=-14.8;KCNQ1 sel pot=-32.3;KCNQ2 pot conf=4.9*;Kir21 spec=-34.0;KCNQ2 W236L pot=i
O=C(Nc1ccccc1C(=O)NCCCN1CCOCC1)c1cccc([N+](=O)[O-])c1	i	2.05	.	.
CCc1ccc(NC(=O)C(=O)NNC(=O)c2ccc(OC)cc2)cc1	i	24.5*	i	i	CHO-K1 ctr=-12.6;KCNQ1 sel pot=-45.3;KCNQ2 pot conf=-3.3;Kir21 spec=-25.1;KCNQ2 W236L pot=i
CC(C)CCN(C(=O)COc1ccc(C#N)cc1)c1c(N)n(Cc2ccccc2)c(=O)[nH]c1=O	i	.	.	.
Fc1cccc2sc(Nc3nnc(-c4ccccc4)o3)nc12	i	25.9*	i	449.0%*	CHO-K1 ctr=1.3*;KCNQ1 sel pot=-20.9;KCNQ2 pot conf=62.5*;Kir21 spec=1.1*;KCNQ2 W236L pot=i
COc1cccc(CN(C)C(=O)c2csc3c2CCCC3)c1OC	i	.	.	.
O=C(O)/C(=C\C(=O)c1ccccc1)Nc1ccccc1	i	.	.	.
Cc1cc(C(=O)CCC(=O)N2CCN(S(=O)(=O)c3ccccc3)CC2)c(C)s1	i	6.23*	i	i	CHO-K1 ctr=-13.5;KCNQ1 sel pot=-13.8;KCNQ2 pot conf=11.3*;Kir21 spec=-32.3;KCNQ2 W236L pot=i
O=C(Nc1ccccc1-c1nnc(SCc2ccccc2Cl)o1)c1ccccc1	i	.	.	.
COc1cccc2c1cc1c(=O)n(CC(=O)NCCCN3CCCCC3)nc(C)n12	i	1.04	.	.
OCCCNCc1ccc(N(c2ccccc2)c2ccccc2)cc1	i	.	23.0%*	i
O=C1OC(CO)CN1Cc1ccccc1 (configuration not stated)	i	.	.	.
Cc1cc(NC(=O)C(C)Oc2ccccc2)no1 (configuration not stated)	i	.	.	.
CC(CC(=O)NCc1ccc(Cl)cc1)c1ccccc1 (configuration not stated)	i	5.91*	i	i	CHO-K1 ctr=-6.6;KCNQ1 sel pot=-23.0;KCNQ2 pot conf=-2.0;Kir21 spec=-48.0;KCNQ2 W236L pot=i
CC(OC(=O)c1ccc(Cl)c(S(=O)(=O)N2CCOCC2)c1)C(=O)Nc1ccc(S(N)(=O)=O)cc1 (configuration not stated)	i	0.66	.	.
COc1ccc(OC)c(CNC(=O)C2CCC(=O)N2C(C)C)c1 (configuration not stated)	i	.	.	.
CS(=O)(=O)C1=NSC2=NC(=O)/C(=C\c3ccc(OC(=O)c4ccco4)c(Br)c3)C(=N)N21	i	.	.	.
COc1ccc(Cl)cc1C(=O)OCC(=O)N(C)CC(=O)Nc1ccc(F)cc1	i	2.67	.	.
CCCCOC(=S)NC(=O)c1sc2ccccc2c1Cl	i	17*	i	445.5%*	CHO-K1 ctr=-3.4;KCNQ1 sel pot=47.1*;KCNQ2 pot conf=83.1*;Kir21 spec=-14.8;KCNQ2 W236L pot=i
CCOC(=O)c1sc(/S(C)=N\S(=O)(=O)c2cccc(Cl)c2)c2c1CCC=C2 (configuration not stated)	i	.	.	.
SMILES	KCNQ2 inh	KCNQ2 enhance	Kir21 conf inh	HEK293 Tl flux	others
CCN(Cc1ccccc1)CC(O)COC(c1ccc(OC)cc1)c1ccc(OC)cc1 (configuration not stated)	i	.	65.5%*	i
O=c1cc(-c2cccs2)oc2ccc(Cl)cc12	i	1.25	.	.
Cc1ccc(C(O)(CNCc2ccccc2)c2ccccc2)cc1 (configuration not stated)	i	.	46.0%*	i
CN(C(=O)c1ccncc1)C1CCCCC1	i	0.58	.	.
CC(C)CCN1CCN(Cc2nc3c(s2)CCCC3)CC1CCO (configuration not stated)	i	.	.	.
C=CCN(CC=C)C(=S)NC(=O)c1ccc(OC)cc1	i	2.95	.	.
C/C(N)=C(/C#N)C(=O)COC(=O)CC1CCCC1	i	.	.	.
CC(C)(C)n1cnnc1Sc1ncccc1[N+](=O)[O-]	i	0.87	.	.
Cc1ccc(C2=NOC(=O)/C2=C\c2ccccc2)cc1	i	0.59	.	.
S=c1[nH]c(-c2ccccc2)cs1	i	11.2*	i	147.0%*	CHO-K1 ctr=9.5*;KCNQ1 sel pot=-15.0;KCNQ2 pot conf=65.7*;Kir21 spec=-39.1;KCNQ2 W236L pot=i
COc1cccc(-c2ccc(NC(=O)C3CCCN(Cc4nccn4C)C3)cc2)c1 (configuration not stated)	i	.	.	.
COc1ccc(OC)c(/C=C/c2ccc3cccc(O)c3n2)c1	i	0.39	.	.
C/C=C/c1ccc(OCC(O)CN2CCCCC2CC)c(OC)c1 (configuration not stated)	i	.	.	.
COC(=O)CC1COc2ccccc2N1C(=O)c1ccc(Br)cc1 (configuration not stated)	i	.	.	.
Cc1ccc(Cl)cc1NC(=O)C1C2CCC(O2)C1C(=O)O (configuration not stated)	i	.	.	.
CCN(C(=O)Cc1c(C(=O)O)n(CC)c2ccccc12)c1cccc(C(F)(F)F)c1	i	.	.	.
COc1cc(CNCc2ccccn2)ccc1OCc1c(Cl)cccc1Cl	i	0.47	40.5%*	i
COc1ccc(CCC(C)N(C)Cc2ccccc2)cc1 (configuration not stated)	i	1.79	.	.
